Data on 40 compounds can be found in PubChem BioAssay (Tox21).

SMILES strings stand for the structures. A number with no mark means an inactive call. The source made the active and inactive calls. Calls follow the shape of the dose curve; as a rule, active = well fitted curve in the direction sought with a large enough effect in the repeat runs; inconclusive = weak or mixed curves; inactive = flat fitted curve, though single readings scatter.
% is scaled to controls: 0 for no effect and ±100 for the full control effect.

The assay is described as follows: qHTS assay to test for compound auto fluorescence at 590 nm (red) in HepG2 cells (AID 720674). The conditions noted are these: HepG2 autofluorescence, red 540/590 nm, 1 h; series mostly up to 91.3 µM; fluorescence, relative to Rose Bengal: at the top concentration. The text has this: U.S. Tox21 Program National Center for Advancing Translational Sciences [NCATS] NIH Chemical Genomics Center [NCGC] U.S. Environmental Protection Agency [EPA] National Institutes of Environmental Health Sciences [NIEHS] National Toxicology Program [NTP] U.S. Food and Drug Administration [FDA] Tox21 Assay Overview: Compound auto fluorescence often interferes with screening of the compound library against various biological targets and signaling pathways. Some of these compounds may have fluorophoric properties. Such properties may interfere with the assay outputs resulting in false positives and/or negatives. To decrease such complications and ensure the compound activities are relevant in terms of biological response, the Tox21 10K compound library was screened for auto fluorescence. From the fluorophores used as reporter signals in our screening assays, the auto fluorescence equivalencies of compounds against three fluorophores have been evaluated: Triamterene, Fluorescein and Rose Bengal sodium for blue, green and red fluorescence, respectively. The fluorescence intensities were measured using Excitation/Emission wavelengths at 405/460nm, 485/535nm and 540/590nm for blue, green and red labels, respectively. This assay includes the red fluorescence data.
Tox21 Assay Protocol Summary: 2,000 HepG2 cells in 5 uL of culture medium (MEM containing 10% FBS) per well were dispensed into black wall/clear bottom 1536-well plates using a Multidrop Combi Dispenser (ThermoFisher Scientific, Waltham, MA). The assay plates were incubated overnight at 37 C to allow cell attachment to the well bottom, followed by the transfer of 23 nL compound or DMSO vehicle by a pintool work station (Kalypsys , San Diego, CA). After the assay plates were incubated for 1 hr at 37 C and 5% CO2, fluorescence intensities in the assay plates were measured by an Envision (PerkinElmer, Shelton, CT) plate reader using three labels for measuring blue, green and red fluorescence at […] 460, 535 and 590 nm respectively.
Regarding `C=CC(=O)OCCOC(=O)C=C`, the “fluorescence, relative to Rose Bengal” value was 0.0233%.
In the case of `O=C(O)c1cc(-c2ccc(F)cc2F)ccc1O`, the fluorescence, relative to Rose Bengal is 0.164% [at 18.6 µM].
Regarding `Nc1cc(Cl)c(O)c(Cl)c1`, the “fluorescence, relative to Rose Bengal” value was -0.276%.
Take `NC(=S)NC(N)=S`: the “fluorescence, relative to Rose Bengal” value is 0.114%.
For `CC(C)Cn1cnc2c(N)nc3ccccc3c21`, the “fluorescence, relative to Rose Bengal” value was 0.233% [at 46 µM].
Turning to `CC(CO)Oc1ccccc1` (stereo not given), the “fluorescence, relative to Rose Bengal” value was -0.26% [at 95.7 µM].
The same measure, in the same setting: the figure for `CC(C)(C)CC(C)(C)c1ccc(Nc2ccc(C(C)(C)CC(C)(C)C)cc2)cc1` is 0.212% [at 3.72 µM]; for `NC(=O)c1cccc([N+](=O)[O-])c1` it is -0.0362%; for `CC(C)=CCC1=C(O)c2ccccc2C(=O)C1=O` it is 0.0286%.
For `Oc1c(I)cc(Cl)c2cccnc12`, the Potency result was “inactive”.
Consider `Cc1nc(-c2ccc(Cl)cc2)oc1COC(C)(C)C(=O)O`, for which the “fluorescence, relative to Rose Bengal” value was -0.391% [at 46 µM].
For `CC(CCc1ccccc1)NCC(O)c1ccc(O)c(C(N)=O)c1` (stereo not given), the Potency entry is “inactive”.
For `S=c1nccc[nH]1`, the “fluorescence, relative to Rose Bengal” value was -0.0418%.
`[Cl][Pt-2]([Cl])([Cl])[Cl]`: the “fluorescence, relative to Rose Bengal” value was 0.0326%.
With `O=c1c(O)c(-c2ccc(O)cc2O)oc2cc(O)cc(O)c12`, the “fluorescence, relative to Rose Bengal” value is 0.0005%.
Consider `O=C1CCc2ccc(OCCCCN3CCN(c4cccc(Cl)c4Cl)CC3)cc2N1`, for which the “fluorescence, relative to Rose Bengal” value is -0.0827% [at 46 µM].
For `CC(=O)c1ccc(C(C)=O)cc1`, the “fluorescence, relative to Rose Bengal” value was -0.0737% [at 95.7 µM].
For `COc1cc2nc(N3CCN(C(=O)c4ccco4)CC3)nc(N)c2cc1OC`, the “fluorescence, relative to Rose Bengal” value was 0.0108% [at 46 µM].
Turning to `Cc1nc2n(c(=O)c1CCN1CCC(c3noc4cc(F)ccc34)CC1)CCCC2`, the “fluorescence, relative to Rose Bengal” value was 0.386% [at 46 µM].
Same read-out and setting: the figure for `CCC(C)n1ncn(-c2ccc(N3CCN(c4ccc(OC[C@H]5CO[C@](Cn6cncn6)(c6ccc(Cl)cc6Cl)O5)cc4)CC3)cc2)c1=O` (stereo not given in full) is -0.0082% [at 46 µM].
As for `O=S(=O)(O)c1ccccc1/C=C/c1ccc(-c2ccc(/C=C/c3ccccc3S(=O)(=O)O)cc2)cc1`, the “fluorescence, relative to Rose Bengal” value was -0.229%.
Turning to `CC(C)(C)c1ccc(C(O)CCCN2CCC(C(O)(c3ccccc3)c3ccccc3)CC2)cc1` (stereo not given), the Potency entry was “inactive”.
On to `COc1cc(C)ccc1O`, for which the “fluorescence, relative to Rose Bengal” value is 0.133%.
Consider `CC(=O)[C@H]1CC[C@H]2[C@@H]3CCC4=CC(=O)CC[C@]4(C)[C@H]3CC[C@]12C`, for which the Potency result is “inactive”.
On to `COc1ccc2cc1Oc1ccc(cc1)C[C@H]1c3c(cc4c(c3Oc3cc5c(cc3OC)CCN(C)[C@@H]5C2)OCO4)CCN1C`, for which the “fluorescence, relative to Rose Bengal” value was -0.106% [at 46 µM].
In the case of `NC[C@H]1O[C@H](O[C@H]2[C@H](O[C@@H]3O[C@H](CO)[C@@H](O)[C@H]3O)C(O)[C@H](N)C[C@@H]2N)[C@H](N)[C@@H](O)[C@@H]1O` (stereo not given in full), the fluorescence, relative to Rose Bengal is -0.0462% [at 18.6 µM].
Turning to `Cc1cccc2cccnc12`, the “fluorescence, relative to Rose Bengal” value is -0.19%.
Take `CCCCCCCCCCCCCCCC[N+](C)(C)CC`: the Potency result was “inactive”.
Consider `CC1=Nc2ccccc2C1(C)C`, for which the “fluorescence, relative to Rose Bengal” value was -0.0113%.
As to `COC(C)=O`, the Potency result was “inactive”.
In the case of `COc1cc(S(=O)(=O)O)c(C)cc1N=Nc1c(O)ccc2cc(S(=O)(=O)O)ccc12`, the “fluorescence, relative to Rose Bengal” value is 2.34%.
Turning to `CCCCCCCCCCCCOC(=O)c1ccc(O)cc1`, the “fluorescence, relative to Rose Bengal” value is 0.0257%.
In the case of `C#C[C@]1(O)CC[C@H]2[C@@H]3[C@H](C)CC4=C(CCC(=O)C4)[C@H]3CC[C@@]21C`, the “fluorescence, relative to Rose Bengal” value is -0.566% [at 46 µM].
Consider `OC12N=C(c3ccccc3)SC1Cc1cc(Cl)ccc12` (stereo not given), for which the “fluorescence, relative to Rose Bengal” value was -0.172%.
For the compound `CCCCCCOC(=O)C(C)CC` (stereo not given), the “fluorescence, relative to Rose Bengal” value was 0.129%.
Take `Cc1ccc(N/N=c2\c(=O)cc/c(=N\Nc3ccc(S(=O)(=O)O)cc3)c2=O)c(C)c1`: the “fluorescence, relative to Rose Bengal” value was -0.111%.
For `CC(N=C(NC#N)Nc1ccncc1)C(C)(C)C` (stereo not given), the “fluorescence, relative to Rose Bengal” value is 0.616% [at 46 µM].
`O=C1OC2(c3ccc(O)cc3Oc3cc(O)ccc32)c2ccc(N=C=S)cc21`: the “fluorescence, relative to Rose Bengal” value is 0.251% [at 95.7 µM].
`O=C(Nc1ccc2c(O)c(N=Nc3ccc(N=Nc4ccc(S(=O)(=O)O)cc4)cc3)c(S(=O)(=O)O)cc2c1)c1ccccc1`: the “fluorescence, relative to Rose Bengal” value was -0.712%.
Take `CC(=O)CC(=O)Nc1ccc(S(=O)(=O)O)cc1`: the “fluorescence, relative to Rose Bengal” value is -0.0081%.
